Reference: PubChem BioAssay (NCI)
This is part of a sample that, as a whole, favours compounds with a hit. Of some 83,000 tested, about 20% had one in any assay.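 Activity criterion: percent growth below 10, measured after cells in 96-well plates were exposed to a single compound concentration for 48 hours.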 Unmarked numbers belong to inactive results. Activity calls are given as the source filed them.

Tested on: CCRF-CEM leukemia
Test: NCI-60 one-dose screen, 48 h (100 = growth as untreated, 0 = no growth, -100 = all killed)
Settings: 10 µM
Protocol: Growth inhibition of the CCRF-CEM human tumor cell line is measured as a screen for anti-cancer activity. Cells are grown in 96 well plates and exposed to the test compound for 48 hours. Compounds are tested at a single concentration, which is 10^-5 M for most compounds. The reported endpoint is percent growth (GI% or GIPRCNT), where numbers from 0 - 100% represent growth inhibition, and numbers from -100% - 0 represent cell death. For example, a value of 40 represents 60% growth inhibition. A value of 0 means no net growth occurred over the course of the experiment. A value of -40 indicates 40% of cells at the beginning of the experiment died by the end of the experiment. A value of -100 means all cells are dead at the end of the experiment.
NCI-60 Human Tumor Cell Lines Screen was performed using the standard one-dose NCI protocol, which is described in more detail at https://dtp.cancer.gov/discovery_development/nci-60/default.htm.
Compounds with GIPRCNT values below 10 were considered active. Activity score was based on GIPRCNT using the following formula: […]
Score is 0 for GIPRCNT values of 100 or above, 50 for GIPRCNT values of 0, and 100 for GIPRCNT values of -100.

**Q.** Which growth does the source give for O=c1cc(-c2ccccc2)[nH]n1-c1nc2ccccc2[nH]1 here?
**A.** 11.9%

**Q.** For CCC(=O)N1C/C(=C/c2ccc(Cl)cc2)C(=O)/C(=C/c2ccc(Cl)cc2)C1, which growth is on record?
**A.** -11.1% (active)

**Q.** For CCC1(C(C)C)NC(=O)NC1=O (stereo not given), which growth is on record?
**A.** 92.4%

**Q.** O=S(=O)(Nc1ccccn1)c1ccc(N=Nc2ccc(O)c3ncccc23)cc1 was tested. Which growth did it give?
**A.** 7.55% (active)

**Q.** NC(=O)CC1(c2ccccc2)CCCCC1 was tested. Which growth did it give?
**A.** 98.9%

**Q.** C=C(C(=O)c1ccccc1)C(NC(C)(C)C)c1ccccc1 (stereo not given) was tested. Which growth did it give?
**A.** 5.75% (active)

**Q.** How did the growth turn out when COc1cc(/C=C2\Oc3cc(OCC(=O)c4ccccc4)ccc3C2=O)cc(OC)c1OC was run?
**A.** 73.2%

**Q.** With COc1ccc(/C=C/C(=O)Nc2ccc(-c3nc4ccc(F)cc4s3)cc2)cc1 as the compound, how does the growth read?
**A.** 81.3%

**Q.** How did the growth turn out when COc1cc(-c2cc(C(=O)N3CCN(C(=O)c4ccccc4NCc4ccco4)CC3)nc3cc(-c4ccccc4)nn23)cc(OC)c1OC was run?
**A.** 19.3%

**Q.** For CCN(CC)CCNc1ccc(CO)c2oc3cc(Cl)ccc3c(=O)c12, which growth is on record?
**A.** 66.6%

**Q.** How did the growth turn out when Clc1ccc(/C=C2\CCCC3=C2N=C2SC=NN2C3c2ccc(Cl)cc2)cc1 (stereo not given) was run?
**A.** 86.6%

**Q.** With CCOC(=O)c1ccoc1 as the compound, how does the growth read?
**A.** 100%

**Q.** COc1cc2cc3c(nc2cc1OC)CCN3Cc1ccc(NC(=O)c2ccc(Cl)c(C(F)(F)F)c2)cc1 was tested. Which growth did it give?
**A.** 91%

**Q.** With Cc1ccc(S(=O)(=O)Oc2ccc3c4c(c(=O)oc3c2)CCCCC4)cc1 as the compound, how does the growth read?
**A.** 43%

**Q.** Which growth does the source give for COc1cc(C2CC(c3ccc(Nc4ccnc5cc(Cl)ccc45)cc3)=NN2c2ccc(Cl)cc2)cc(OC)c1OC (stereo not given) here?
**A.** 28%

**Q.** Which growth does the source give for Clc1ccc2c(NCCCNc3nccc(Nc4ccc(Br)cc4)n3)ccnc2c1 here?
**A.** -24.5% (active)

**Q.** How did the growth turn out when Cc1ccc(NC(=O)Nc2nc3ccccc3s2)cc1NC(=O)Nc1nc2ccccc2s1 was run?
**A.** 74.2%

**Q.** For Cc1nc2ccc(CN(C)c3ccc(C(=O)N[C@@H](CCC(=O)O)C(=O)O)s3)cc2c(=O)[nH]1, which growth is on record?
**A.** 33.1%

**Q.** For Cc1cc(N(CCCNc2ccnc3cc(Cl)ccc23)Cc2ccc3c(c2)OCO3)nc(N2CCOCC2)n1, which growth is on record?
**A.** -8.38% (active)

**Q.** With COc1cc(-c2cc(/C=C3\C(=O)Nc4ccccc43)[nH]n2)cc(OC)c1OC as the compound, how does the growth read?
**A.** 22.3%

**Q.** How did the growth turn out when N#Cc1ncc(Br)c(NC2CCCCCC2)n1 was run?
**A.** 85%

**Q.** For COC(=O)C1=NNC(=S)N(c2cc(C)[nH]n2)C(=O)C1, which growth is on record?
**A.** 91.8%

**Q.** N#CC1=C(Nc2ccccc2Cl)SC(c2ccccc2O)NC1=O (stereo not given) was tested. Which growth did it give?
**A.** 99.9%

**Q.** Which growth does the source give for N=C(N)c1ccc(-c2ccc(-c3ccco3)o2)cc1 here?
**A.** 60.7%

**Q.** How did the growth turn out when COc1cc(-c2nc(-c3nnc(-c4ccccc4Cl)o3)c3ccccn23)cc(OC)c1OC was run?
**A.** 51.4%

**Q.** Which growth does the source give for Cc1ccc(NC(=O)Nc2cccnc2)cc1NC(=O)Nc1cccnc1 here?
**A.** 58.2%

**Q.** How did the growth turn out when COc1cc2c(cc1OCCCCCCN1CCN(CC(=O)Nc3ccc(Cl)cc3C(=O)c3ccccc3Cl)CC1)N=CC1CCCN1C2=O (stereo not given) was run?
**A.** -66.3% (active)

**Q.** With Nc1c(C(=O)Nc2ccccc2)sc2nc3c(cc12)C(O)CCC3 (stereo not given) as the compound, how does the growth read?
**A.** 14.2%

**Q.** With CN(C)CCCn1c(=O)c2ccccc2c2cnc3[nH]ccc3c21 as the compound, how does the growth read?
**A.** 18.6%

**Q.** CCCCCCCCCCCCCC[n+]1ccc(C(N)=O)cc1 was tested. Which growth did it give?
**A.** 2.78% (active)

**Q.** Which growth does the source give for COc1ccc(-c2csc(NC(=O)CSc3nc(C)c(-c4ccccc4)n3Nc3ccccc3)n2)cc1 here?
**A.** 28.3%

**Q.** For COc1ccc(-c2nn(-c3cccc(NC(=O)Nc4cc(C(F)(F)F)cc(C(F)(F)F)c4)c3)cc2-c2ccncc2)cc1Cl, which growth is on record?
**A.** -17.8% (active)

**Q.** With CCN(CC)CCC(CNc1c(C)cnc2cc(Cl)ccc12)c1ccc(Cl)cc1 (stereo not given) as the compound, how does the growth read?
**A.** 42%

**Q.** For CNc1ccc(CSc2ccc(C)cc2)cc1, which growth is on record?
**A.** 43.7%

**Q.** For CC(=O)c1nc2ccccc2n1CCN1CCN(C)CC1, which growth is on record?
**A.** 3.66% (active)

**Q.** CN(C)CCN=c1nc2c(c(N)n1-c1ccccc1)c(=S)n(-c1ccccc1)c(=S)n2-c1ccccc1 was tested. Which growth did it give?
**A.** -8.26% (active)

**Q.** COc1cc(Cl)cc(-c2nn(-c3cccc(NC(=O)Nc4ccc(Cl)c(C(F)(F)F)c4)c3)cc2-c2ccncc2)c1 was tested. Which growth did it give?
**A.** 1.88% (active)

**Q.** Which growth does the source give for COc1cc(/C=C\c2cc(OC)c(OC)c(OC)c2)cc(NS(=O)(=O)c2ccc(Cl)cc2)c1OC here?
**A.** 14.6%

**Q.** For COc1ccc2c(c1)O/C(=C\c1ccc([N+](=O)[O-])o1)C2=O, which growth is on record?
**A.** 0.117% (active)

**Q.** For CC(C)(C#N)Nc1ccccc1, which growth is on record?
**A.** 97.1%
